This passage reports Potency and outcome results from PubChem BioAssay (Tox21).

The structures appear in SMILES notation. “And” between values parts separate entries of the source, which are not always exact repeats. Equal entries are not always repeated. Inconclusive results are not listed. The source holds several records for some structures; these can differ, active in one and inactive in another. The source made the active and inactive calls. Unless noted, calls come from the whole dose curve; as a rule, active = well fitted curve in the direction sought with a large enough effect in the repeat runs; inconclusive = weak or mixed curves; inactive = no such curve, though single readings can be large; an effect the other way counts as inactive or inconclusive.

A short description of test [1]: qHTS assay to identify aromatase inhibitors - cell viability counter screen (AID 743084).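 Note: cells stimulated with testosterone during compound exposure; nearly all actives have a fitted effect of over 55% in size.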 Note: potency is the fitted concentration of half-maximal effect.
For test [2], the target named is Aryl hydrocarbon receptor (Homo sapiens) (UniProt P35869). The test is described as follows: qHTS assay to identify small molecule that activate the aryl hydrocarbon receptor (AhR) signaling pathway (AID 743085).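 For activation: HG2L7.5c1 human HepG2 liver cells with stably integrated DRE-driven firefly reporter; series mostly up to about 70 µM.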 Note: nearly all actives have a fitted effect of over 15% in size. Note: potency is the fitted concentration of half-maximal effect. In short, it runs like this:
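Luminescence (ONE-Glo) from a dioxin-responsive-element luciferase reporter in HG2L7.5c1 HepG2 cells after 24 hr compound exposure at 37C; viability measured by CellTiter-Fluor fluorescence beforehand.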
A general note: qHTS replaces the single test concentration by a dilution series.

Test [3] can be described thus: qHTS assay to identify small molecule that activate the aryl hydrocarbon receptor (AhR) signaling pathway - cell viability counter screen (AID 743086). Note: nearly all actives have a fitted effect of over 45% in size. Note: potency is the fitted concentration of half-maximal effect. In short, it runs like this: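 HepG2-AhR-luc (HG2L7.5c1) cells, 4000/well, were preincubated 5 h at 37C, exposed to compound in qHTS format for 24 hr at 37C, then given CellTiter-Fluor for 30 min; viability was read as fluorescence in the reporter wells.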

The target in test [4] is Peroxisome proliferator-activated receptor gamma (Homo sapiens) (UniProt P37231). The test is described as follows: qHTS assay to identify small molecule agonists of the peroxisome proliferator-activated receptor gamma (PPARg) signaling pathway (AID 743094; active = well fitted activation curve with a large enough effect in the signal ratio in the repeat runs, not every such curve was filed as active; the % refers to the signal ratio). An outline of the steps:
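Following 5 h plating at 37C, PPARg-bla HEK293H cells receive compound or DMSO for 17 h; fluorescence intensity is recorded after LiveBLAzer B/G loading for 1 h at room temperature.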

The target is the same in test [5]. Description: qHTS assay to identify small molecule antagonists of the peroxisome proliferator-activated receptor gamma (PPARg) signaling pathway (AID 743191; calls by dose curve; note: series mostly up to about 63 µM; nearly all actives have a fitted effect of over 30% in size). An outline of the steps: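 GeneBLAzer PPARg UAS-bla HEK293H cells carrying a UAS-driven beta-lactamase reporter were plated at 3000 cells/well, preincubated 5 h at 37C, then given compound for 17 h at 37C; LiveBLAzer B/G FRET substrate was read after 1 h at room temperature.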

Test [6] in a line: qHTS assay to identify small molecule antagonists of the peroxisome proliferator-activated receptor gamma (PPARg) signaling pathway - cell viability counter screen (AID 743194). Note: nearly all actives have a fitted effect of over 55% in size. The following applies: Potency: co-treated with 50 nM rosiglitazone. In short, it runs like this: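 PPARg-UAS-bla HEK293H cells were plated, rested 5 h at 37 C, then treated with compounds plus rosiglitazone (50 nM final) for 17 h at 37 C; viability was then read by CellTiter-Glo luminescence after 30 min at room temperature.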

Test [7] in a line: qHTS assay for small molecule agonists of the antioxidant response element (ARE) signaling pathway - cell viability counter screen (AID 743203; calls by dose curve; note: nearly all actives have a fitted effect of over 55% in size; note: potency is the fitted concentration of half-maximal effect). In short, it runs like this:
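Compounds in DMSO were pinned onto ARE-bla HepG2 cells plated 5 hrs earlier at 2,000 cells/well. Sixteen hours later at 37C/5% CO2, CellTiter-Glo was added and luminescence measured after 30 min at room temperature.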

Test [8] can be described thus: qHTS assay for small molecule activators of the heat shock response signaling pathway - cell viability counter screen (AID 743209). Note: nearly all actives have a fitted effect of over 50% in size. In short, it runs like this:
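Counter screen for cytotoxicity in HeLa HSE-bla reporter cells. Treatment was 5 h at 37 C; viability was detected by luminescent ATP assay (CellTiter-Glo) in the same wells as the beta-lactamase read.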

A short description of test [9]: qHTS assay for small molecule activators of the heat shock response signaling pathway (AID 743210; active = well fitted activation curve with a large enough effect in the signal ratio in the repeat runs, with a control signal flat, not every such curve was filed as active; the % refers to the signal ratio; note: series mostly up to about 63 µM). In short, it runs like this:
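HSE-bla HeLa cells (beta-lactamase reporter under heat shock response elements) were exposed to compounds for 5 h at 37 C, then loaded with LiveBLAzer B/G FRET substrate for 2.5 h at room temperature before fluorescence reading.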

A short description of test [10]: qHTS assay to identify small molecule agonists of the peroxisome proliferator-activated receptor delta (PPARd) signaling pathway - cell viability counter screen (AID 743211). Note: nearly all actives have a fitted effect of over 55% in size. An outline of the steps: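 Viability was measured as CellTiter-Glo luminescence (30 min, room temperature) in the same wells as the beta-lactamase readout. GeneBLAzer PPARd UAS-bla HEK293H cells received compound after 5 h plating and were incubated 17 h at 37 C.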

Test [11] deals with Peroxisome proliferator-activated receptor delta (Homo sapiens) (UniProt Q03181). Description: qHTS assay to identify small molecule agonists of the peroxisome proliferator-activated receptor delta (PPARd) signaling pathway (AID 743212; calls by dose curve). An outline of the steps:
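GeneBLAzer PPARd UAS-bla HEK293H cells (beta-lactamase reporter under UAS control), plated and rested 5 h at 37 C, then exposed to compounds in DMSO at 37 C; LiveBLAzer B/G FRET substrate added, 2 h room temperature, fluorescence read.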

The nature of test [12]: qHTS assay to identify small molecule antagonists of the peroxisome proliferator-activated receptor delta (PPARd) signaling pathway - cell viability counter screen (AID 743213). Note: nearly all actives have a fitted effect of over 50% in size. In short, it runs like this: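 Agonist-stimulated (L165041, 300 nM final) HEK293H PPARd UAS-bla cells are exposed to compounds for 17 h at 37 C, and ATP-based luminescence (CellTiter-Glo) from the same wells reports cytotoxicity.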

The target in test [13] is Peroxisome proliferator-activated receptor delta (Homo sapiens) (UniProt Q03181). Description: qHTS assay to identify small molecule antagonists of the peroxisome proliferator-activated receptor delta (PPARd) signaling pathway (AID 743215; active = well fitted inhibition curve with a large enough effect in the signal ratio in the repeat runs, not every such curve was filed as active; the % refers to the signal ratio; note: series mostly up to about 62 µM). In short, it runs like this:
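With L165041 present at 300 nM final, compounds were incubated 17 h at 37 C on PPARd UAS-bla HEK293H cells. A FRET-based beta-lactamase substrate was then applied for 2 h at room temperature and fluorescence intensity recorded.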

Test [14] addresses Bile acid receptor (Homo sapiens) (UniProt Q96RI1). The test is described as follows: qHTS assay to identify small molecule antagonists of the farnesoid-X-receptor (FXR) signaling pathway (AID 743217; active = well fitted inhibition curve with a large enough effect in the signal ratio in the repeat runs, not every such curve was filed as active; the % refers to the signal ratio). In short, it runs like this: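 In this cell-based antagonist screen, inhibition of CDCA-driven (50 uM final) UAS-beta-lactamase expression in HEK 293T cells was measured by FRET fluorescence following 16 h compound exposure at 37 °C.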

Test [15] is described as follows: qHTS assay to identify small molecule agonists of the farnesoid-X-receptor (FXR) signaling pathway - cell viability counter screen (AID 743218). Note: nearly all actives have a fitted effect of over 45% in size. Note: potency is the fitted concentration of half-maximal effect. In short, it runs like this: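 After 16 h at 37 C with test compounds, FXR-bla HEK 293T cells were given LiveBLAzer B/G substrate for 2 h at RT and then CellTiter-Glo; luminescence was taken after 30 min.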
In test [16] the target is Bile acid receptor (Homo sapiens) (UniProt Q96RI1). The test is described as follows: qHTS assay to identify small molecule agonists of the farnesoid-X-receptor (FXR) signaling pathway (AID 743220; active = well fitted activation curve with a large enough effect in the signal ratio in the repeat runs, not every such curve was filed as active; the % refers to the signal ratio). An outline of the steps:
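Beta-lactamase reporter under UAS control in GeneBLAzer FXR HEK 293T cells (5000/well) measured with LiveBLAzer FRET substrate after 2 h at room temperature. Compound exposure lasted 16 h at 37C.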

A short description of test [17]: qHTS assay to identify small molecule antagonists of the farnesoid-X-receptor (FXR) signaling pathway - cell viability counter screen (AID 743221; active = well fitted cell-killing curve with a large enough effect in the repeat runs, not every such curve was filed as active; note: nearly all actives have a fitted effect of over 50% in size). An outline of the steps:
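Cytotoxicity counter screen run in the FXR-bla reporter wells: HEK 293T cells exposed to compound with 50 uM (final) chenodeoxycholic acid for 16 h, 37 C, then viability measured by CellTiter-Glo luminescence after 30 min, room temperature.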

Test [18] has as its target Vitamin D3 receptor (Homo sapiens) (UniProt P11473). Description: qHTS assay to identify small molecule agonists of the vitamin D receptor (VDR) signaling pathway (AID 743222; calls by dose curve). In short, it runs like this:
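VDR-bla cells were seeded, left 4 h, treated with compounds in DMSO for 16 h, incubated 2 h at RT with B/G FRET substrate, and read for fluorescence.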

For test [19] the target is unchanged. The test is described as follows: qHTS assay to identify small molecule antagonists of the vitamin D receptor (VDR) signaling pathway (AID 743223; active = well fitted inhibition curve with a large enough effect in the signal ratio in the repeat runs, not every such curve was filed as active; the % refers to the signal ratio). In short, it runs like this: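 Antagonist mode: compound added to VDR-bla cells alongside agonist 1alpha,25-dihydroxyvitamin D3 (3 nM final), incubation 16 h at 37C. Read-out is LiveBLAzer FRET fluorescence, 2 h at room temperature.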

Test [20] in a line: qHTS assay for small molecule agonists of the antioxidant response element (ARE) signaling pathway (AID 743202; active = well fitted activation curve with a large enough effect in the signal ratio in the repeat runs, not every such curve was filed as active; the % refers to the signal ratio). An outline of the steps: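 Read-out: LiveBLAzer B/G FRET substrate fluorescence after 2 h at room temperature, following 16 h compound treatment at 37 C of HepG2 cells carrying an ARE-driven beta-lactamase reporter.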

Chain of Bile acid receptor (Homo sapiens) (Q96RI1 whole entry, looked up): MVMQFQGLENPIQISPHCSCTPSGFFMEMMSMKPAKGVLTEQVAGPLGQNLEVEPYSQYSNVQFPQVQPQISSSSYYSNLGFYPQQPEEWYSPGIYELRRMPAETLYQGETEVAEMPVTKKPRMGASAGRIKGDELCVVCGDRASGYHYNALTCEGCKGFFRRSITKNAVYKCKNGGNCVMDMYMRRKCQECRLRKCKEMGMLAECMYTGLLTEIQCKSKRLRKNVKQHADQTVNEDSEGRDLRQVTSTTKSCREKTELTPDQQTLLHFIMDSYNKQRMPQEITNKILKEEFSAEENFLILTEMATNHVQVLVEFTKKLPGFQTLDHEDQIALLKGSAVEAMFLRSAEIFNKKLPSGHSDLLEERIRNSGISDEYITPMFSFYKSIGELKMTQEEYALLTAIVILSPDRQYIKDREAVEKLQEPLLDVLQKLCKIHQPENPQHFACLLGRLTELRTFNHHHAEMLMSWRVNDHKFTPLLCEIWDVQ
Chain of Vitamin D3 receptor (Homo sapiens) (P11473 whole entry, looked up): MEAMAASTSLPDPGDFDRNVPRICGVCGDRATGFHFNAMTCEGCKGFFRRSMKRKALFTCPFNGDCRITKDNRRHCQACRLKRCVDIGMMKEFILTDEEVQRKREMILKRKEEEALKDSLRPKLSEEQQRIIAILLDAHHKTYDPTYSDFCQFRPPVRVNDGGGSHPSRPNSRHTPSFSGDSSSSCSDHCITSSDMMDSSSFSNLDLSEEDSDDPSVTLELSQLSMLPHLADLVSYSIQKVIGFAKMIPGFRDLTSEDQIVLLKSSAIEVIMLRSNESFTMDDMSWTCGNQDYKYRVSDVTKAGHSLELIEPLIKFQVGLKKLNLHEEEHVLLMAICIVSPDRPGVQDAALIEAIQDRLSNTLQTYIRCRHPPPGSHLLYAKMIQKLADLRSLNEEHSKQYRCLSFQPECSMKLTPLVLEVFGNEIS
Chain of Aryl hydrocarbon receptor (Homo sapiens) (P35869 whole entry, looked up): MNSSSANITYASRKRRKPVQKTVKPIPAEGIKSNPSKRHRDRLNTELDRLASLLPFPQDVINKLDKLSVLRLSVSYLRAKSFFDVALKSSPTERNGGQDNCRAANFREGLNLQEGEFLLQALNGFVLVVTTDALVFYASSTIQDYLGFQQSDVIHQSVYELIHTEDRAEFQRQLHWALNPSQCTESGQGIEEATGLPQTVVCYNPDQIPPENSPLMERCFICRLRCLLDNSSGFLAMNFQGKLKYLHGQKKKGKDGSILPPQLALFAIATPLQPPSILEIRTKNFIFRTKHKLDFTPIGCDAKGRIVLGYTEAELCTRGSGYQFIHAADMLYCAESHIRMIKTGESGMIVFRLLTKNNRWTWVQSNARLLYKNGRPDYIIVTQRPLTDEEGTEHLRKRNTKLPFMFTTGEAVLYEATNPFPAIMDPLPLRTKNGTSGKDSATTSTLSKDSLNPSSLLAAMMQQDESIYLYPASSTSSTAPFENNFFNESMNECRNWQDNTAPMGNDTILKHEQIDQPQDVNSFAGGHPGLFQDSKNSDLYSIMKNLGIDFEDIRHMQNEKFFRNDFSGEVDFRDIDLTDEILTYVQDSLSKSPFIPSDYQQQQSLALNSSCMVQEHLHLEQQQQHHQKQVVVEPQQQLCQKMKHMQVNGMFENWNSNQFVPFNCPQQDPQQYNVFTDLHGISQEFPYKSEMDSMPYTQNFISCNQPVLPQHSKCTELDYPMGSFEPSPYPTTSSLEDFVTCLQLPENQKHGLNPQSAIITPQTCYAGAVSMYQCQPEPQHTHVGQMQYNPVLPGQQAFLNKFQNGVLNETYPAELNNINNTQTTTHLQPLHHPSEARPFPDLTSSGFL
Chain of Peroxisome proliferator-activated receptor gamma (Homo sapiens) (P37231 whole entry, looked up): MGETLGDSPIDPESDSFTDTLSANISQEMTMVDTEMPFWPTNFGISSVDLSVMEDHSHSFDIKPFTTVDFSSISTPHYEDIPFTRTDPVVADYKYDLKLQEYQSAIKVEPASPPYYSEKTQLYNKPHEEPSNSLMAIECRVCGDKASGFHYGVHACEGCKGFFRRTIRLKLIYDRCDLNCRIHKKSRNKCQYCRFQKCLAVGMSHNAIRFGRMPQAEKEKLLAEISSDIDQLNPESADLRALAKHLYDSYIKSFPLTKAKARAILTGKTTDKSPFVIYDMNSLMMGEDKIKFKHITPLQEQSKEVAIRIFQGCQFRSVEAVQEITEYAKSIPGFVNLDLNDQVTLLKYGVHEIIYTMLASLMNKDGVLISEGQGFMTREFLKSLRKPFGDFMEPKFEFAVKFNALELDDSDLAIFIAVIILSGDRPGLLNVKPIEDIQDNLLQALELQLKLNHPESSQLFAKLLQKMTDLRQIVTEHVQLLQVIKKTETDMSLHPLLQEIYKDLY
Chain of Peroxisome proliferator-activated receptor delta (Homo sapiens) (Q03181 whole entry, looked up): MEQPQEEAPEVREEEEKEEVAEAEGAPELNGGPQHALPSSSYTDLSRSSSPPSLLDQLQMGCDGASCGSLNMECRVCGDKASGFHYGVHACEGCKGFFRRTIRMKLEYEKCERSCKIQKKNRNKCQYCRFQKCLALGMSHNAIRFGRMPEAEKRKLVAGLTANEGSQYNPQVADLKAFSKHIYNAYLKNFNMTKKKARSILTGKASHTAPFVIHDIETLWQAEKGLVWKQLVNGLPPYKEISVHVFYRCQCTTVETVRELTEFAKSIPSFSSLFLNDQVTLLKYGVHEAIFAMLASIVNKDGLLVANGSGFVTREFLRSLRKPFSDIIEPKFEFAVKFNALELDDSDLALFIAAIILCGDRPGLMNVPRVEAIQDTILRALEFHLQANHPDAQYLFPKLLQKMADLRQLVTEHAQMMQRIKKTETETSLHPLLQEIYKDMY

As for `Nc1nc(N)nc(N)n1`, the Potency result in test [1], in test [2], in test [3], in test [4], in test [5] and in test [6] was “inactive” throughout. Besides, the Potency entry in test [7], in [8], in test [10], in test [12], in test [13] and in test [14] was “inactive” each time. Further, the Potency entry in test [15] and in test [17] was “inactive” in each case. In addition, the outcome in test [9], in [11], in test [16], in test [18] and in test [19] was inactive.
As for `N#Cc1ccc(Cl)cc1`, the Potency result in test [1], in [2], in test [3], in [4], in [5] and in test [6] was “inactive” each time. Besides, the Potency result in test [20], in [7], in test [8], in test [10], in [12] and in test [15] was “inactive” in each case. Moreover, the Potency result in test [17] is “inactive”. Further, the outcome in [9], in test [11], in test [18] and in [19] was inactive.
On to `C#CCOC(C(=O)OCCN(C)C)(c1ccccc1)c1ccccc1`, for which the Potency entry in test [1], in [2], in [3], in [5], in [6] and in test [20] was “inactive” throughout. The Potency entry in test [7], in [8], in test [10], in test [12], in test [13] and in test [17] was “inactive” throughout. The compound was classed as inactive in [9], in test [11] and in [18].
Turning to `CN(C)c1ccc(N(C)C)cc1`, the Potency result in test [1], in test [3], in [4], in test [6], in test [7] and in [8] was “inactive” each time. The Potency entry in test [12], in [14], in [15] and in [17] was “inactive” throughout. Moreover, in test [2], the Potency is 61.3 µM (active). The compound was called inactive in test [9] and in [16].
`O=C1NCN(c2ccccc2)C12CCN(CCCOc1ccc(F)cc1)CC2`: the Potency entry in [1], in test [2], in test [4], in test [6], in test [8] and in test [12] was “inactive” in each case. The Potency entry in test [13] and in test [17] was “inactive” each time. Moreover, the Potency in [3] is 5.31 µM (active). For the same compound, the compound was classed as inactive in [11], in test [16] and in test [18].
Take `O=C(O)C(F)(F)C(F)(F)C(F)(F)C(F)(F)C(F)(F)C(F)(F)C(F)(F)C(F)(F)C(F)(F)C(F)(F)F`: the Potency entry in [1], in test [2], in test [3], in test [4], in test [6] and in [7] was “inactive” throughout. Further, the Potency entry in test [8], in test [10], in test [12], in test [14] and in test [17] was “inactive” each time. Further, the compound was called inactive in [9], in test [16], in [18] and in test [19].
With `O=[N+]([O-])c1ccc(F)c([N+](=O)[O-])c1`, the Potency result in [1] is “inactive and 30.9 µM (active)”; in test [3] it was “inactive and 49 µM (active)”; in test [7], 30.9 µM (active); in test [15] it was 2.21 µM (active). Moreover, the Potency result in test [2], in test [4], in [8], in test [13] and in test [14] was “inactive” throughout. Also, the compound was called inactive in test [11], in test [16] and in test [18].
`COC(=O)C(Cl)C(=O)OC`: the Potency entry in test [1], in test [2], in test [3], in test [4], in [6] and in [7] was “inactive” in each case. The Potency result in test [10], in test [12], in test [13] and in test [17] was “inactive” throughout. The outcome in test [9], in [11] and in test [16] was inactive.
Turning to `CCOP(=S)(OCC)Oc1nc(Cl)c(Cl)cc1Cl`, the Potency result in [1], in test [3], in test [4], in [6], in test [7] and in test [8] was “inactive” each time. Also, the Potency result in test [10], in [12], in [13], in test [14], in [15] and in [17] was “inactive” throughout. Besides, the Potency in test [2] is 27.4 µM (active) and 10.9 µM (active). Also, the call in test [9], in test [11], in test [16], in test [18] and in [19] was inactive.
